Measurements published in the supplement of paper PMC10338343.
± gives the standard deviation.

Test system: MILI (PIWIL2) piRISC loaded with piRNA #1 (26 nt)
Assay: pre-steady-state target cleavage rate (min^-1); guide: piRNA #1 5'p-UGAGGUAGUAGGUUGUAUAGUAUCCA; MIWI and MILI are mouse PIWI proteins and EfPiwi is from a freshwater sponge; tags in brackets are library labels; higher = faster piRNA-guided slicing of the target
Conditions: auxiliary factor: 500 nM mouse GTSF1
In short: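 A transcribed, DNA-blocked target RNA library (0.1 nM) and 1 nM active affinity-purified piRISC bearing one synthetic guide were incubated in HEPES–potassium acetate buffer at 33 °C for 0–8 or 0–960 min, either with or without 500 nM GTSF1 partner protein. Uncleaved targets were sequenced, normalised to depth and to weakly complementary targets, and pooled over three trials, with k3 capped at 0.0001 min^-1. The pre-steady-state cleavage rate was derived with a burst-and-steady-state fit.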

Row | Sequence | pre-steady-state target cleavage rate
1 | GGAGACCUAUGAUAACAACCUACUACCUUCA | 0.00428 ± 0.0025
2 | GGAGACCUAACUAUAGAACCUACUAGCUCA | 0.00426 ± 0.0041
3 | GGAGACCUAUGUAUUCAACCUUCUACCUCA | 0.00294 ± 0.0026
4 | GGAGACCUAACUAUUCAUCCUACUACCUCA | 0.322 ± 0.043
5 | GGAGACCUUACUAUUCAACCUACUACGUCA | 0.0709 ± 0.0096
6 | GGAGACCUAUGAUUACAACCUACUCCUCA | < 0.0001
7 | GGAGACCUAUGUAUACAACGUACUACCUCA | 0.00969 ± 0.0018
8 | GGAGACCUAUGUAUACAUGCUACUACCUCA | 0.0469 ± 0.007
9 | GGAGACCUAUGUAUACAACCUACUCACCUCA | 0.0823 ± 0.015
10 | GGAGACCUAACUAUACAACCUACUACCGCA | 0.197 ± 0.038
11 | GGAGUGGAUACAAUAGAACCUACUACCUCA | 0.163 ± 0.009
12 | GGAGACCUUACUAUACAAGCUUCUACCUCA | 0.036 ± 0.0065
13 | GGAGACCUAUGAUUACAACGUACUACCACA | 0.00319 ± 0.0028
14 | GGAGACCUAACUAUUCUACCUACUACCUCA | 0.104 ± 0.021
15 | GGAGACCUAUGAUAUGUAGGAACUACCUCA | < 0.0001
16 | GGAGACCUAUCAUACAACCUACUACCUCA | 0.0591 ± 0.0093
